Test results: the supplement of paper PMC7366291
Where a name gives a salt, the structure may show the parent alone. ± gives the standard deviation.

System: Danio rerio Tg(wt1b:EGFP) embryo, pronephros
Experiment: glomerular separation, fold change vs DMSO control; higher = glomeruli further apart (abnormal)
Details: 25 µM; exposure: 24-48 hpf
In short: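 In HEPES-buffered E3 with 0.003% PTU and 0.5% DMSO, dechorionated Tg(wt1b:EGFP) zebrafish embryos were exposed to 25 μM compound from 24 to 48 hpf at 28.5°C. Pronephroi were then imaged dorsally at 470 nm in 10 z-slices, in 96-well plates filled with agarose. On maximum projections, a Fiji macro turned 16 manually placed reference points into distances and angles, and values more than 2 SD from the feature mean were excluded. Features are fold changes relative to the mean of DMSO-treated embryos from the same day.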

Structure (SMILES) | glomerular separation
CN1CCN(CCCN2c3ccccc3Sc3ccc(C(F)(F)F)cc32)CC1 [Trifluoperazine dihydrochloride] | 1.22 ± 0.54
CC1(C)S[C@@H]2[C@H](NC(=O)[C@H](N)c3ccc(O)cc3)C(=O)N2[C@H]1C(=O)O [Amoxicillin] | 1.13 ± 0.42
NC(=O)N1c2ccccc2CC(=O)c2ccccc21 [Oxcarbazepine] | 0.94 ± 0.28
O=C1c2ccccc2C(=O)C1c1ccccc1 [Phenindione] | 1.02 ± 0.37
CC(=O)[C@H]1CC[C@H]2[C@@H]3CC=C4C[C@@H](O)CC[C@]4(C)[C@H]3CC[C@]12C [Pregnenolone] | 1.31 ± 0.74
CN1CCN(CC(=O)N2c3ccccc3C(=O)Nc3cccnc32)CC1 [Pirenzepine dihydrochloride] | 1.19 ± 0.65
COCC1=C(C(=O)OC(C)OC(=O)OC(C)C)N2C(=O)[C@@H](NC(=O)/C(=N\OC)c3csc(N)n3)[C@H]2SC1 (some centres not stated) [Cefpodoxime proxetil] | 1.06 ± 0.52
CC(C)OC(=O)CCC/C=C\C[C@@H]1[C@@H](CC[C@@H](O)CCc2ccccc2)[C@H](O)C[C@@H]1O [Latanoprost] | 1.02 ± 0.44
CN(C/C=C/c1ccccc1)Cc1cccc2ccccc12 [Naftifine hydrochloride] | 1.03 ± 0.34
C#C[C@]1(OC(C)=O)CC[C@H]2[C@@H]3CCC4=C[C@@H](OC(C)=O)CC[C@@H]4[C@H]3CC[C@@]21C [Ethynodiol diacetate] | 1.12 ± 0.65
CN(C)CCC(c1ccc(Cl)cc1)c1ccccn1 (configuration not stated) [Chlorpheniramine maleate] | 1.56 ± 0.77
COc1cc([C@@H]2c3cc4c(cc3[C@@H](O[C@@H]3O[C@@H]5CO[C@@H](C)O[C@H]5[C@H](O)[C@H]3O)[C@H]3COC(=O)[C@H]23)OCO4)cc(OC)c1O [Etoposide] | 0.917 ± 0.24
